Screening results as filed in PubChem.
Compounds with a hit are over-represented: about 3.4% of the library has one in this group of screens.
PLK1 PBD block = inhibitors of human PLK1 polo-box domain binding. Plk1 PBD binding of FITC phosphopeptide, fluorescence polarization. hit rate 2.8% among 360,000. Potency, µM, for the others: max response, negative = inhibition, most hits filed as inhibitors. P53350; further: series mostly up to about 57 µM; on the % scale 0 is the no-effect control and ±100 the full control effect; nearly all actives have a fitted effect of over 65% in size
PKM2 act = PKM2 (human) enzyme activation; P14618; purified PKM2, Kinase-Glo ATP luminescence, activation; response scale: 0% is enzyme alone, no compound; Potency, µM (titrated, usually from 57.5 µM), without a hit: top-dose activation, usual class: activators; hit rate 0.34% among 260,000; AID 1631; further: on the % scale 0 is the no-effect control and ±100 the full control effect; nearly all actives have a fitted effect of over 55% in size
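Kinase-Glo luminescence reports ATP generated from ADP (0.1 mM) and PEP (0.5 mM) by purified hPK-M2 after 1 h at room temperature, pH 7.2 imidazole buffer; intermediate enzyme activity allows detecting inhibitors and activators.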
Mito fusion act = blocks mitochondrial division or promotes mitochondrial fusion. S. cerevisiae fusion-defective mutant growth rescue, CellTiterGlo 48 h. Potency, µM (titrated, usually from 46.1 µM), inactives show at the top dose growth rescue (activation), usual class: activators. hit rate 0.23% among 320,000. AID 485298; further: % of control where 0% means no effect; nearly all actives have a fitted effect of over 45% in size
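Yeast fusion mutant, YPEG (non-fermentable carbon), compound, 48 h at 37C non-permissive; CellTiterGlo added, 10 min RT, luminescence read. Rescued growth = division inhibition.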
GLS inhibitor = glutaminase GLS (human) inhibition; Potency, µM (top dose mostly 45.5 µM), inactives show at the highest dose activity change, negative = inhibition, usual class: inhibitors; O94925; hit rate 0.21% among 410,000; GLS enzymatic activity, qHTS titration; further: on the % scale 0 is the no-effect control and ±100 the full control effect
Target sequence (O94925 whole entry, looked up): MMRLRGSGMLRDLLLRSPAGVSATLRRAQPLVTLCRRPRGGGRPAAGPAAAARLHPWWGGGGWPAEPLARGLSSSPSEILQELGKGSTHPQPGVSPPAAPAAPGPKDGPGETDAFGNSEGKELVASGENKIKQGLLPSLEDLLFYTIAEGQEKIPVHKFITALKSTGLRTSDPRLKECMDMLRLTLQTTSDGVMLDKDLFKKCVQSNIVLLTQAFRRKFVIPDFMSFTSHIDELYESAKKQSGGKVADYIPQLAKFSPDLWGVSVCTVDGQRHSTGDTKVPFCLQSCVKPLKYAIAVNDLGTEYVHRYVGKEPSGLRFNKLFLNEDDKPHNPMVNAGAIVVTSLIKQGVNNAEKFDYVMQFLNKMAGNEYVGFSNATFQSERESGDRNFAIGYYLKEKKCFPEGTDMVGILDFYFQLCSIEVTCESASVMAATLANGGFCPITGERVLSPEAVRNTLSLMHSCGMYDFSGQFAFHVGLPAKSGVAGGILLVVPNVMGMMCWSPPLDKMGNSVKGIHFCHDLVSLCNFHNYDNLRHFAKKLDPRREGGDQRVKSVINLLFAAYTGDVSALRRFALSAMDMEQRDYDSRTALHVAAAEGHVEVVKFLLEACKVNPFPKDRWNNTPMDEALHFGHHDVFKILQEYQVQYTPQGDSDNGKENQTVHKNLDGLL
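hKGA in 45 mM KH2PO4 pH 8.2, 0.02% Tween-20 with pin-transferred compounds; 1 mM L-glutamine (stock) plus glutamate oxidase/HRP/Amplex Red coupling added. Fluorescence read initially and after 30 min at RT.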
VDR inhibitor = inhibitors of human vitamin D receptor; Potency, µM, for the others: max response, negative = inhibition, actives largely listed as inhibitors; hit rate 0.93% among 400,000; VDR-SRC2-3 peptide fluorescence polarization, 2 h; P11473; further: on the % scale 0 is the no-effect control and ±100 the full control effect
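The screen uses fluorescence polarization to detect compounds that interfere with recruitment of the SRC2-3 coactivator peptide to VDR; plates are read after 2 h at room temperature.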
KAT2A inh = GCN5L2 (KAT2A) acetyltransferase inhibition. AID 504327. Potency, µM (titrated, usually from 58.9 µM), for the others: at the highest dose activity change, negative = inhibition, usual class: inhibitors. hit rate 0.21% among 390,000. GCN5L2 HAT assay, ThioGlo1 CoA-SH fluorescence; further: on the % scale 0 is the no-effect control and ±100 the full control effect
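GCN5L2 (20nM final) in 50mM HEPES, 0.1mM EDTA pH 7.5, 0.01% Tween-20 was preincubated 15 min at room temperature with compound, then given ThioGlo1 (50uM), H3(1-25) peptide (75uM) and acetyl-CoA (70uM); CoA-thiol fluorescence (Ex340/Em540) was read at 0 and 20 min.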
TbPYK confirm = Trypanosoma brucei pyruvate kinase inhibition, cherry-pick confirmation | shares compounds with PLK1 PBD block | recombinant TbPYK, Kinase-Glo ATP luminescence | Potency, µM (series often up to 76.9 µM), for the others: at the highest dose activity change, negative = inhibition, usual class: inhibitors | hit rate 67% among 890 | AID 720569; further: on the % scale 0 is the no-effect control and ±100 the full control effect; nearly all actives have a fitted effect of over 70% in size
TbPYK orthogonal = orthogonal confirmation of Trypanosoma brucei pyruvate kinase inhibitors; hit rate 62% among 890; Potency, µM (doses to about 76.9 µM), for the others: at the highest dose activity change, negative = inhibition, actives largely listed as inhibitors; shares compounds with PLK1 PBD block; recombinant TbPYK, ADP-Glo luminescence, 60 min; further: on the % scale 0 is the no-effect control and ±100 the full control effect; nearly all actives have a fitted effect of over 75% in size
Active calls of the source: *; u = inconclusive; x = no result given; [ ] = dose if it differs, or a comment. The call rests on the fitted dose curve; in most records, active means well fitted curve in the direction sought with a large enough effect; inconclusive means small, poorly fitted or top-dose-only effect, or another doubt; inactive means no such curve, though single readings can be large; an effect the other way counts as inactive or inconclusive. Potency means the concentration at half of the fitted maximal effect.

SMILES | PLK1 PBD block | PKM2 act | Mito fusion act | GLS inhibitor | VDR inhibitor | KAT2A inh | TbPYK confirm | TbPYK orthogonal
O=C(CCCN1C(=O)CCC1=O)Nc1ccc2c(c1)OCO2 | -13% | 3% | -3% | -1% | -4% | -4% | x | x
COC(=O)c1cc(-c2ccc(C)o2)nc2ccccc12 | 15µM* | u | 13% | -4% | 79µM* | u | u | u
C[C@@]12CC[C@@H]3c4ccc(O)cc4CC[C@H]3[C@H]1CC[C@H]2O | x | x | x | x | 2% | 8%[21.4 µM] | x | x
COC(=O)c1sccc1NC(=O)Nc1ccc(F)cc1 | 4% | -35% | 3% | -5% | 40% | -11% | u | -4%
CC1(C)Cc2c(C#N)c(NCCc3ccccc3)nc(-c3ccco3)c2CO1 | u | 6% | 1% | -11% | u | -4% | u | 13µM*
O=C(COC(=O)c1cccc(NC(=O)c2ccc(Br)cc2)c1)c1ccc(Cl)cc1 | x | x | x | -3% | -2% | -2% | x | x
C=C(C)Cn1c2ccc(NC(=O)NCc3ccc(F)cc3)cc2c(=O)n1C | -21% | x | x | -1% | x | x | x | x
CCC(C(=O)C(C)C(O)C(C)CCc1ccc(C)c(O)c1C(=O)O)C1OC(CC)(C2CC[C@@](O)(CC)C(C)O2)CC1C (stereo not given in full) | x | x | x | -23% | -17% | u | x | x
CC(C)n1c(=O)[nH][nH]c1=S | 11µM* | -23% | -1% | u | 50µM* | 14µM* | 1µM* | 2.5µM*
CN(C)c1ccc(/C=C/c2ccc3c4ccccc4ccc3[n+]2-c2ccccc2)cc1 | -15% | -13% | -3% | -22% | 46% | -6% | 32µM* | 7%
COC(=O)c1ccc(/C=N/n2c(C)nc3ccccc3c2=O)cc1 | -6% | x | -4% | 0% | -9% | -10% | x | x
CC#CC(=O)Nc1cc2c(Nc3ccc(F)c(Cl)c3)ncnc2cn1 | x | x | x | x | 2% | -22% | x | x
CC1(C)Cc2c(C#N)c(N)sc(=S)c2CS1 | 8.4µM* | 7% | -4% | 6% | u | -12% | u | u
Cc1ccc(/C=C/C(=O)NCc2ccc(S(N)(=O)=O)cc2)o1 | 27µM* | 26% | -1% | 0% | 89µM* | u | 6.3µM* | 1.6µM*
C=CCN1CC(C(=O)N(CCCN(C)C)C(=O)NCC)CC2c3cccc4[nH]cc(c34)CC21 (stereo not given) | x | x | x | 44% | -3% | 1% | x | x
COC(=O)COc1ccc(C2Nc3c(Cl)ccc(C(=O)O)c3C3C=CCC32)cc1 (stereo not given) | 21µM* | u | -3% | u | u | -23% | u | u
O=C(NCC1CCCO1)c1sc(=S)n2c1[nH]c(=O)c1ccc(C(=O)N3CCCCC3)cc12 (stereo not given) | -19% | -51% | 0% | 23% | -25% | 8% | u | u
Cc1ccc(NC(=O)c2cc(S(=O)(=O)N3CCc4ccccc43)ccc2F)cc1Cl | x | x | x | -9% | 13% | -9% | x | x
